These results are taken from the supplement of paper PMC11006884.

Targets with a hit are over-represented here; the source holds about 6,500 in all. About 2% of all pairs of compound and target were hits. A number with no mark means an inactive call.

Chain of UniProt O15446 (O15446 whole entry, looked up): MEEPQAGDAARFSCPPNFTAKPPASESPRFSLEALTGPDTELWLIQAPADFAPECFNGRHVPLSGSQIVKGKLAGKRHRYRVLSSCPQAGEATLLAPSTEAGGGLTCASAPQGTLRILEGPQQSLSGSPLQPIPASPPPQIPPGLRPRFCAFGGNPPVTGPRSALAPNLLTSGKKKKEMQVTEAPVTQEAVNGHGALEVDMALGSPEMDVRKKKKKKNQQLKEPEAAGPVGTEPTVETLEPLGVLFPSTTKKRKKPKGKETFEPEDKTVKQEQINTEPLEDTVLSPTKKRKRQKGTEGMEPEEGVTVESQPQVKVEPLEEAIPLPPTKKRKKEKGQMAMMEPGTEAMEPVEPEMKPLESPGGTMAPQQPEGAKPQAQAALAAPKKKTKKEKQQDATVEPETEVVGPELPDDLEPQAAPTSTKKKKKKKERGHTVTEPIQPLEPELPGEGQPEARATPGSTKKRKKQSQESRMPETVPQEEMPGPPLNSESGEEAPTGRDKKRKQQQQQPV
Chain of UniProt O14727 (O14727 whole entry, looked up): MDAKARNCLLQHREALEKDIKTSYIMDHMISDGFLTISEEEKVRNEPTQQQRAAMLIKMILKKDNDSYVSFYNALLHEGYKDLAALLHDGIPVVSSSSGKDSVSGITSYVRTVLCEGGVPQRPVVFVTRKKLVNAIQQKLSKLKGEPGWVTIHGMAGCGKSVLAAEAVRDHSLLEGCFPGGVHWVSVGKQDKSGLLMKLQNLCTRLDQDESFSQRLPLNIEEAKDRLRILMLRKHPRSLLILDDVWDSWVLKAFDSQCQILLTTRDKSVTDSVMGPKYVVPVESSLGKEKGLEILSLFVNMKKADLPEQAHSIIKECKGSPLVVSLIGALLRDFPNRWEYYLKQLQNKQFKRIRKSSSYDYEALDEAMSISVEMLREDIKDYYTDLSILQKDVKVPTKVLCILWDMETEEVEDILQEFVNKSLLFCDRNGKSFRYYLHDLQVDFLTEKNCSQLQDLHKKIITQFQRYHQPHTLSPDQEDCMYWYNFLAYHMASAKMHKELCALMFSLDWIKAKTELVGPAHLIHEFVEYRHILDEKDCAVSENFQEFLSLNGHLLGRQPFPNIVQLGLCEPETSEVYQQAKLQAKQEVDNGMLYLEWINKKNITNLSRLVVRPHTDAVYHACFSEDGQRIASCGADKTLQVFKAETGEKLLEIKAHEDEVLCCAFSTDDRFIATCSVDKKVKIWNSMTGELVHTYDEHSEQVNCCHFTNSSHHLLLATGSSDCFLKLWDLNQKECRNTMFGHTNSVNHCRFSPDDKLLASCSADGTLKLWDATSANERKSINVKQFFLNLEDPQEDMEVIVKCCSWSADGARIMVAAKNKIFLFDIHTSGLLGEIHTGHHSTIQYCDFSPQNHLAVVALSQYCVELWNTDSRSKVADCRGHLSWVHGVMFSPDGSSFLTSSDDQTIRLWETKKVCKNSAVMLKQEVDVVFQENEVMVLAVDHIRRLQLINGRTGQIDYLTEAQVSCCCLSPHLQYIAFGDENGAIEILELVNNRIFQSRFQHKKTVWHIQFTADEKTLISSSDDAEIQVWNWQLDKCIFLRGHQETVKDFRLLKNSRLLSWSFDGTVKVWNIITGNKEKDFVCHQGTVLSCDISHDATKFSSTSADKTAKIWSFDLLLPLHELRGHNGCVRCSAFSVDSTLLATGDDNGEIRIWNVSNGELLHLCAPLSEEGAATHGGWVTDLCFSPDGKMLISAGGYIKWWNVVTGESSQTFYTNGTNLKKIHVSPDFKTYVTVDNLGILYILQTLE
Chain of UniProt O15067 (O15067 whole entry, looked up): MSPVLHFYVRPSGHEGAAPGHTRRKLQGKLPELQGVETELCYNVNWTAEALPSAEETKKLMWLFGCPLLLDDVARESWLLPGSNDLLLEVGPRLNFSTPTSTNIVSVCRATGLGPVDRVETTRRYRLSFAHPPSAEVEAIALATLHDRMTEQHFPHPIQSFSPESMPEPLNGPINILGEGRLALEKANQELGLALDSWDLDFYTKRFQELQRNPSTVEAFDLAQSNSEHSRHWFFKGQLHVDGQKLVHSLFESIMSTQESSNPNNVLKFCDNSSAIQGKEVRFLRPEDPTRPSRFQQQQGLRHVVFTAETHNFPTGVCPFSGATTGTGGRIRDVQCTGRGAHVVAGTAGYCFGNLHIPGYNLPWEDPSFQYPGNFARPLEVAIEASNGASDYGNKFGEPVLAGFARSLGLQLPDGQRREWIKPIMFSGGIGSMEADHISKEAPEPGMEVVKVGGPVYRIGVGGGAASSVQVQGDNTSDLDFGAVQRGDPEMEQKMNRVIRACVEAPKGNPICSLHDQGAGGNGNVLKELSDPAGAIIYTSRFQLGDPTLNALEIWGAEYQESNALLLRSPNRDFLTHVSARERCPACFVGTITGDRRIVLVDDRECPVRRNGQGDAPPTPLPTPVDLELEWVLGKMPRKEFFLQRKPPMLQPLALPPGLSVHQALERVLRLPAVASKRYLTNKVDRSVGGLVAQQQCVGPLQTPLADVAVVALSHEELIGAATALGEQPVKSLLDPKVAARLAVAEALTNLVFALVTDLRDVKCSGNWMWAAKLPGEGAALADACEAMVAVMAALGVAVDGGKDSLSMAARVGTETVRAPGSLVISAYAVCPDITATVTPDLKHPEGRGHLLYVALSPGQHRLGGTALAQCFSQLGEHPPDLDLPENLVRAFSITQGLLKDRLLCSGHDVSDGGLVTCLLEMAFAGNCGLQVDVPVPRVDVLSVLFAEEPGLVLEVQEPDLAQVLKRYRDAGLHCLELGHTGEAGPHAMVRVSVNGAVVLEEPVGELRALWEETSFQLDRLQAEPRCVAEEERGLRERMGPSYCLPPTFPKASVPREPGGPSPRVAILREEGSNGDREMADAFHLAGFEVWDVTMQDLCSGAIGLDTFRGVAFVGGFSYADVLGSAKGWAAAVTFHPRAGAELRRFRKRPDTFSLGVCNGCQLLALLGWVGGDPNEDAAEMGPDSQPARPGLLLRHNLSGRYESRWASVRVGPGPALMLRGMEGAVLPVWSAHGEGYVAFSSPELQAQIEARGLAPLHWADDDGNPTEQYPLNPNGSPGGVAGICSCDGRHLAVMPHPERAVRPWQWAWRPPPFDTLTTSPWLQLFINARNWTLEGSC
Chain of UniProt O75348 (O75348 whole entry, looked up): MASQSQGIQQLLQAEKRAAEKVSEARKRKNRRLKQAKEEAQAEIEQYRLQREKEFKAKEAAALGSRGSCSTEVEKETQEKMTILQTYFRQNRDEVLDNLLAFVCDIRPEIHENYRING
Chain of UniProt O43491 (O43491 whole entry, looked up): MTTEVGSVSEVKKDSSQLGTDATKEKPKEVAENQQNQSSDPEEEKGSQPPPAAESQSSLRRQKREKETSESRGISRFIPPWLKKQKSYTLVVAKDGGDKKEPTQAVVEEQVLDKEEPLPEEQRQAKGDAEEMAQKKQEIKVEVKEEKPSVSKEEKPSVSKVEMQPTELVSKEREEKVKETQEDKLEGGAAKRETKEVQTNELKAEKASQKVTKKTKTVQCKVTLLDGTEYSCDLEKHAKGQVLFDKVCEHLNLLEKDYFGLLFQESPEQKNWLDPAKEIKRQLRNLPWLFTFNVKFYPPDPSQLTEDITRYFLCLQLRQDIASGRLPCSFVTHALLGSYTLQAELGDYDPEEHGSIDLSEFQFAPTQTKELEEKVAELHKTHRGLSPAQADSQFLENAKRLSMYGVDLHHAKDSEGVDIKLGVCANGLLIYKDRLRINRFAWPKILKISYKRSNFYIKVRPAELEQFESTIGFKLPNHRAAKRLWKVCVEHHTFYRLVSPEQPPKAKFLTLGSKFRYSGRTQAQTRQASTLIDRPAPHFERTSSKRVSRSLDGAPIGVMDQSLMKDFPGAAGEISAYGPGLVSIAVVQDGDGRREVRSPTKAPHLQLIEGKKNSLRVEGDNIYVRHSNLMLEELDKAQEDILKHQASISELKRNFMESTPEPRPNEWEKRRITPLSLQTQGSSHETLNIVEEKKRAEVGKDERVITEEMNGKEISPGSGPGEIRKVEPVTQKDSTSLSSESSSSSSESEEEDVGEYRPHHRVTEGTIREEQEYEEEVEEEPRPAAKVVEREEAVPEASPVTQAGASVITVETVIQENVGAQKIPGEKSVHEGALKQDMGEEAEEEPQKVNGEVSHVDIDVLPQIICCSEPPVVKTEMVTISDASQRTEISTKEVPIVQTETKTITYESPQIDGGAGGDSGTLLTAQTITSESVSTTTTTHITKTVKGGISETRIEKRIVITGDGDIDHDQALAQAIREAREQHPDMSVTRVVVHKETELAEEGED
Chain of UniProt O14964 (O14964 whole entry, looked up): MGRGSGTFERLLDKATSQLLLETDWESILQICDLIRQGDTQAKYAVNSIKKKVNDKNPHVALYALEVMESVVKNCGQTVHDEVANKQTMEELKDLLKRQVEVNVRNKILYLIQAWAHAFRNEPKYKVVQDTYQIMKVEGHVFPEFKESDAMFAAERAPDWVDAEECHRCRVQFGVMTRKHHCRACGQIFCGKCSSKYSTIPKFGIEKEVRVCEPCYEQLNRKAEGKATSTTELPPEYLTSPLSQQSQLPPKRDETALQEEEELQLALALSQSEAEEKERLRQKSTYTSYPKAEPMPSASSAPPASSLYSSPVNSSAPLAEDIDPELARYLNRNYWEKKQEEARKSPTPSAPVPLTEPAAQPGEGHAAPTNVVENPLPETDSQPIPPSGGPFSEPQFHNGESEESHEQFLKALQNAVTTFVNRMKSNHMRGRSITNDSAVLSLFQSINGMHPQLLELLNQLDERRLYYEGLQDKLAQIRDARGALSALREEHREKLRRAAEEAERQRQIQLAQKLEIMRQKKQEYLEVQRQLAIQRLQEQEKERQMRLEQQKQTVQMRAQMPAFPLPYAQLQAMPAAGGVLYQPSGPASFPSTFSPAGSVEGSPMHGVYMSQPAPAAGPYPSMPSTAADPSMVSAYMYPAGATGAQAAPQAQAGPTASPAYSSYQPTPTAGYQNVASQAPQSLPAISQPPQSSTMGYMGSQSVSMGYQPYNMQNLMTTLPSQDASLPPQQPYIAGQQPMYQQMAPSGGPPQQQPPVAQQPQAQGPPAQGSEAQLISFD
Chain of UniProt O00244 (O00244 whole entry, looked up): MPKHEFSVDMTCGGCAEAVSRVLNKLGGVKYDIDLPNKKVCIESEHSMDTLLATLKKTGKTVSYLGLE

Compound in this experiment: COC(=O)C#Cc1ccccc1 [methyl 3-phenylpropiolate]
In words: log2 ratio of iodoacetamide-alkyne labeling of the cysteine site, DMSO over compound (competition); higher = stronger covalent engagement of the cysteine by the compound, active = 1 or more. The conditions noted are these: 500 µM; treatment time 1 h; system: HEK293T cell lysate. The procedure, abridged:
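Electrophile (500 µM) or vehicle was added to HEK293T lysate (2 mg/mL) for 1 h at ambient temperature before iodoacetamide alkyne labelling (1 h) and click coupling to sCIP-TMT reagents. After pooling, overnight trypsin digestion at 37 °C, streptavidin enrichment and acid elution, peptides were measured by Orbitrap Eclipse LC-MS/MS with FAIMS and quantified in FragPipe. Each cysteine's log2 competition ratio compares mean control-channel with mean compound-channel reporter intensity, control over compound. Data came from duplicate channels across three replicates, excluding cysteines quantified in only one replicate.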
As to EPB41L2 C424 (UniProt O43491), the “log2 ratio of iodoacetamide-alkyne labeling” value (“log2 ratio” below) was 0.17.
The figure for NMT2 C104 (UniProt O60551) is 0.453; for UniProt A0MZ66_C565 it is 0.734.
As to UTP20 C2058 (UniProt O75691), the “log2 ratio” value is 0.539.
For PCF11 C1534 (UniProt O94913), the “log2 ratio” value was 0.259.
For HEXIM1 C84 (UniProt O94992), the “log2 ratio” value was 1.3 (active).
In the case of UniProt O95071_C2267, the “log2 ratio” value is 0.736.
For SIVA1 C6 (UniProt O15304) the value was 1.88 (active); for UniProt O60232_C56, 0.126.
With DNM1L C367 (UniProt O00429), the “log2 ratio” value is 0.986.
With NVL C391 (UniProt O15381), the “log2 ratio” value is 0.0922.
On to RPP40 C49 (UniProt O75818), for which the “log2 ratio” value was 0.0974.
With TMEM189 C22 (UniProt A5PLL7), the “log2 ratio” value was 1.52 (active).
Take RECQL5 C664 (UniProt O94762): the “log2 ratio” value was 1.47 (active).
The figure for ARHGEF11 C1166 (UniProt O15085) is 0.618; for ATP6V1G1 C104 (UniProt O75348) it is 0.03.
Turning to APAF1 C115 (UniProt O14727), the “log2 ratio” value was 0.288.
As for UniProt O75153_C88, the “log2 ratio” value was 0.201.
Regarding UniProt O94822_C498, the “log2 ratio” value is 0.086.
UniProt O75153_C1196: the “log2 ratio” value was 0.492.
UniProt O00567_C211: the “log2 ratio” value was 1.14 (active).
The figure for HGS C166 (UniProt O14964) is 0.319.
As to EIF3G C139 (UniProt O75821), the “log2 ratio” value is 0.259.
PPFIA2 C143 (UniProt O75334): the “log2 ratio” value was -0.214.
As for ATOX1 C12 (UniProt O00244), the “log2 ratio” value is 1.27 (active).
Consider HEXIM1 C79 (UniProt O94992), for which the “log2 ratio” value was 1.3 (active).
The figure for TMEM189 C21 (UniProt A5PLL7) is 1.52 (active).
Regarding PFAS C606 (UniProt O15067), the “log2 ratio” value is 1.53 (active).
Turning to SF3B1 C1035 (UniProt O75533), the “log2 ratio” value is 0.375.
In the case of PHGDH C369 (UniProt O43175), the “log2 ratio” value is 1.78 (active).
With POM121C C438 (UniProt A8CG34), the “log2 ratio” value is 1.04 (active).
On to NUP155 C704 (UniProt O75694), for which the “log2 ratio” value is 0.168.
As for VPS4B C240 (UniProt O75351), the “log2 ratio” value is 0.188.
As to CD3EAP C107 (UniProt O15446), the “log2 ratio” value was 0.723.
As for AKAP8 C275 (UniProt O43823), the “log2 ratio” value was 1.06 (active).
Consider UniProt O75153_C153, for which the “log2 ratio” value is 0.605.
SF3B1 C677 (UniProt O75533): the “log2 ratio” value is 0.316.
In the case of DNM1L C446 (UniProt O00429), the “log2 ratio” value is 0.102.
